# Bioassay records deposited in PubChem by National Center for Advancing Translational Sciences (NCATS).
# Only some compounds are listed: those with a hit (about 2.4% of all), similar ones and a draw of the others.
# D2 antagonist – D2 dopamine receptor (human) antagonism; HEK293 TREx D2 cells, calcium flux, dopamine EC80; inhibition, % at 10 µM; 340,000 compounds, 2% hits; AID 485344; in the data active means inhibition above about 30%; inactive means below that, where a call was filed; further: 0% is about no effect
# Target sequence (P14416 whole entry, looked up): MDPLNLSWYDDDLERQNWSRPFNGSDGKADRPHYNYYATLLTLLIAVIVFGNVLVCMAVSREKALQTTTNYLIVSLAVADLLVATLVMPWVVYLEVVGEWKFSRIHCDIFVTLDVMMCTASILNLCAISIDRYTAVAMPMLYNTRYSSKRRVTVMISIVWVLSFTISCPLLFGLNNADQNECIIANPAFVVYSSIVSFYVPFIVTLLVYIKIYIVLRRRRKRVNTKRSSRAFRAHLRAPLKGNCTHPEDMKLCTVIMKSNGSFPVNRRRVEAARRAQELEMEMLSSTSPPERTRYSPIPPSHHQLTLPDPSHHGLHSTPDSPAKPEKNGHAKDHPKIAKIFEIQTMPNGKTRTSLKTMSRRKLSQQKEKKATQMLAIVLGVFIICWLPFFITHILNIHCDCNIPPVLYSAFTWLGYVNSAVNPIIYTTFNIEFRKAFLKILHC
#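 Cells plated overnight at 30 C with tetracycline; no-wash calcium dye, 30–90 min RT; 10 s baseline; compound pinned; 180 s read; EC80 dopamine added; another 180 s read.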
# D2 PAM-1 – D2 dopamine receptor (human) potentiation; potentiation, % at 10 µM; 340,000 compounds, 0.34% hits; AID 485347; HEK293 T-REx D2, calcium flux, EC20 dopamine potentiation; P14416;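 active means potentiation over 3 SD above the plate norm, cut at about 30% in these data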; further: 0% is about no effect
#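 Potentiation of an EC20 dopamine calcium response is measured in a force-coupled, tetracycline-inducible Hek293 Trex D2 line. Compound-only kinetic reads over 180 s flag agonists before dopamine addition.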
# D2 ag-1 – D2 dopamine receptor (human) agonism; P14416; HEK293 T-REx D2 cells, calcium flux agonist mode; activation, % at 2 µM; 340,000 compounds, 0.53% hits; AID 485358;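 active means activation over 3 SD above normal in the single-dose calcium agonist read, cut at about 30% in these data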; further: 0% is about no effect
#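 Agonism scored from kinetic calcium signal (1 read/sec, 180 s) following compound pin transfer, after a 10 s baseline. Cells: HEK293 Trex line expressing inducible D2 receptor coupled to calcium, dye-loaded after overnight culture at 30 C.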
# D2 PAM-2 – human D2 receptor positive allosteric modulation | P14416 | DiscoveRx D2 beta-arrestin cells, luminescence, 90 min; 100% = 57 uM dopamine signal | potentiation, % (concentration not given with the values) | 360,000 compounds, 0.23% hits | AID 624464; in the data active means potentiation above about 50%; inconclusive means mostly about 30% to 49%
#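 D2 cells co-treated with compound plus 50 nM dopamine (EC20) for 90 min at 37 deg C to detect potentiation. Beta-arrestin recruitment was read as enzyme-fragment luminescence after 1 h at ambient temperature. Full response was set by 57 uM dopamine.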
# D2 ag-2 – human D2 receptor agonism in beta-arrestin assay; 360,000 compounds, 0.084% hits; activation, % (test concentration not listed); DiscoveRx PathHunter D2 beta-arrestin, luminescence, 90 min; 100% = 57 uM dopamine signal; in the data active means activation above about 40%; inconclusive means between about 15% and that limit
#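 Agonist mode: compounds alone added to overnight-plated D2 PathHunter cells for 90 min at 37 C, with 57 uM final dopamine (EC100) defining full response. Beta-arrestin recruitment detected by chemiluminescent reagent, read after 1 h at ambient temperature.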
# D3 ag – D3 receptor agonism confirmed, beta-arrestin readout | shares compounds with D2 ag-1 | DiscoveRx D3 beta-arrestin cells, luminescence, 90 min | Potency, µM (titrated, usually from 76.9 µM), without a hit: top-dose activation, most hits filed as activators | 2,300 compounds, 4% hits | AID 720506;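 further: potency means the concentration at half of the fitted maximal effect; 100% = dopamine control response; nearly all actives have a fitted effect of over 70% in size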
# D2 ag-3 – activates human D2 dopamine receptor in D3 counterscreen | shares compounds with D2 ag-1 | DiscoveRx PathHunter D2 beta-arrestin, luminescence, 90 min; response scale: percent relative to full dopamine signal | Potency, µM (highest dose often 76.9 µM), without a hit: top-dose activation, most hits filed as activators | 2,300 compounds, 5.9% hits | AID 720507; further: potency means the concentration at half of the fitted maximal effect; % of control where 0% means no effect; nearly all actives have a fitted effect of over 70% in size
# * marks the source's active call; other numbers are inactive results; u = inconclusive; x = no result shown; ! = not confirmed by another sample. Unless noted, the call rests on the fitted dose curve; in most records, active means well fitted activation curve with a large enough effect; inconclusive means small, poorly fitted or top-dose-only effect; inactive means flat fitted curve, though single readings scatter.
SMILES,D2 antagonist,D2 PAM-1,D2 ag-1,D2 PAM-2,D2 ag-2,D3 ag,D2 ag-3
Cc1ccc(Cn2c(SCC(=O)NCc3ccccc3)nc3ccsc3c2=O)cc1,x,-5.2,1.0,x,x,x,x
CCN1CCN(CC(O)COc2cccc(OC)c2)CC1 (stereo unspecified),2.1,5.0,-0.3,-12.1,-0.1,x,x
COc1ccccc1C1=Nn2c(nc3sc(C(=O)Nc4ccccc4Cl)c(C)c3c2=O)SC1,x,-6.2,16.6,x,x,x,x
O=C(COC(=O)c1ccccn1)NC(=O)c1ccccc1,-10.5,7.9,-1.4,-3.4,-7.4,-4.2%,-6.2%
C/C=C/c1cc(CN2CCN(c3ccccc3)CC2)c(O)c(OC)c1,x,-32.8,x,2.8,5.0,-5.4%,6.2%
CC(=O)N1CCN(c2ccc(NCc3ccc(C)cc3)cc2)CC1,-5.1,-16.5,0.1,29.9,-1.4,x,x
Cc1ccsc1CN1CCN(c2ccccn2)CC1,77.2*,-24.1,78.8*,u,49.7*,u,2.51µM*
Cc1ccc(NC(=O)C2CCCN(c3ncccn3)C2)cc1F (stereo unspecified),8.3,-7.2,-0.6,-4.3,-2.1,x,x
COc1ccccc1N1CCN(C(=O)C2CCN(S(=O)(=O)c3ccc4c(c3)CC(C)N4C(C)=O)CC2)CC1 (stereo unspecified),-13.4,-12.1,0.6,-9.3,-2.1,x,x
CCOc1ccc(-c2c(C(=O)N/N=C/c3ccccc3)nnn2-c2nonc2N)cc1,-2.3,28.3,3.8,-7.3,0.5,x,x
COc1ccc(CN([C@H](C)CO)S(=O)(=O)N(Cc2ccccc2)[C@H](CO)C(C)C)cc1,4.9,11.7,-0.2,-3.8,-0.6,-4.5%,-5.6%
CCOC(=O)C1=CN(Cc2ccco2)S(=O)(=O)NC1c1ccc(F)c(Cl)c1 (stereo unspecified),x,x,x,x,1.5,x,x
CC1CCN(S(=O)(=O)c2cc(C(=O)N3CCN(c4cccc(Cl)c4)CC3)n(C)c2)CC1,x,0.4,-0.7,x,x,x,x
Cc1csc2nc(COC(=O)c3ccccc3NC(=O)c3ccc(C(C)(C)C)cc3)cc(=O)n12,x,-0.5,1.8,x,x,x,x
O=C(CNC(=O)c1ccccc1)NCC(=O)OCC(=O)c1ccc(F)cc1,x,x,x,6.6,-6.8,-3.9%,-3.6%
Cc1c2c(nc3c(C)cccc13)OC(C)C2 (stereo unspecified),25.8,5.4,22.7,0.3,0.4,4.5%,11.6%
COC(C[C@@H](O)CC(=O)[C@@H](C)OCc1ccccc1)OC,7.1,8.6,0.3,-2.8,-3.3,x,x
O=C(Nc1ccc(Br)cc1)C1CCN(S(=O)(=O)c2cccc3nsnc23)CC1,x,-4.9,0.8,x,x,x,x
CC1CCCCN1C(=O)c1cc(-c2ccc3c(c2)OCO3)on1 (stereo unspecified),-32.2,11.0,-0.4,-1.9,-4.1,x,x
COc1ccc(OC)c(CN2CCN(C(=O)c3ccco3)CC2)c1,83.0*,-18.9,83.4*,1.7,u,-1.4%,19.0%
CC1(C)C2CC[C@]1(C)C(=O)N(CCCCN1CCN(c3ccccn3)CC1)C2=O,115.7*,-20.7,85.9*,u,70.4*,u,0.0631µM*
CN(C)S(=O)(=O)c1cccc(CNCC2COc3ccccc3O2)c1 (stereo unspecified),105.6*,-26.6,76.9*,-7.6,11.5,u,29.2%
CSCCC(=O)N1CC[C@@H](N2CCN(c3ccccc3F)CC2)[C@H](O)C1,44.6*,3.7,29.9,7.7,10.6,21.7%,u
CCOC(=O)C1(Cc2cccc(F)c2)CCN(CCCn2cccn2)CC1,-23.6,-21.5,42.5*,-22.8,-0.4,-8.9%,0.4%
O=C(Nc1ccc(Cc2ccncc2)cc1)C1CCC(N2C(=O)C3CCCCC3C2=O)CC1 (stereo unspecified),-4.7,-9.2,-0.8,-0.1,-1.2,x,x
SMILES,D2 antagonist,D2 PAM-1,D2 ag-1,D2 PAM-2,D2 ag-2,D3 ag,D2 ag-3
CCc1ccc(/C=N/NC(=O)c2nnn(-c3nonc3N)c2C(C)C)cc1,18.0,9.6,25.8,-5.2,1.1,1.1%,0.7%
COc1ccc(NC(=O)C(Cc2c[nH]c3ccccc23)NC(=O)OC(C)(C)C)cc1 (stereo unspecified),x,-9.8,-2.1,x,x,x,x
Cc1cc(C(=O)NNc2ccc(F)cc2F)no1,8.5,-19.3,49.0*,-6.0,5.8,-1.7%,-1.4%
CSCCC(NC(=O)c1ccccc1Cl)C(=O)Nc1ccncc1 (stereo unspecified),-0.9,15.1,0.9,-7.9,-3.4,1.5%,u
O=C(O)CC1Sc2ccccc2NC1=O (stereo unspecified),6.4,-28.3,50.7*,-18.8,-6.0,-6.5%,-1.9%
CC(=O)c1cccc(NC(=O)C(C)OC(=O)CCn2c(C)csc2=O)c1 (stereo unspecified),-10.6,-0.5,-0.1,-7.1,-1.9,-6.4%,-3.5%
Cc1ncc(C[n+]2csc(CCO)c2C)c(N)n1,67.8*!,-13.3,55.4*!,-8.5,-3.9,-0.1%,-5.4%
CC(C)(C)SCCNC(=O)c1ccc(CN2CCc3ccccc3C2)cc1,9.9,-18.6,33.7*,-13.3,0.9,-20.5%,3.1%
COC(=O)c1c(NC(=O)c2ccc(S(=O)(=O)N3CCCCC3)cc2)sc2c1CCN(C)C2,x,-6.0,1.0,x,x,x,x
COc1cccc(C(=O)CC(=O)C(=O)Nc2cc(OC)c(OC)c(OC)c2)c1,-22.9,6.1,0.9,x,x,x,x
COc1ccc2c(c1)[nH]c1c(=O)n(/N=C/C3C(C)C=C(C)CC3C)c(=O)[nH]c12 (stereo unspecified),29.4,x,-0.7,7.7,-1.7,x,x
Cc1ccc(NC(=O)C2CCN(c3nc(-c4ccc(C(C)C)cc4)no3)CC2)c(Cl)c1,x,-6.6,1.0,x,x,x,x
Cc1ccc([N+](=O)[O-])cc1S(=O)(=O)Nc1ccc(C(=O)N2CCN(C(=O)c3ccco3)CC2)cc1,-6.3,12.4,-2.5,1.6,2.0,x,x
CCc1ccc(OCC(O)CN2CCN(c3ccccc3)CC2)cc1 (stereo unspecified),109.5*,-13.2,74.1*,-12.4,u,u,u
Cc1nc(SCc2ccccc2)c([N+](=O)[O-])[nH]1,22.0,-1.3,0.2,-10.5,-4.9,-23.4%,-7.0%
Cc1cc(C)n(S(=O)(=O)c2cc(C(=O)O)c(Cl)cc2Cl)n1,-17.0,x,0.9,-4.7,0.0,x,x
